In the library only some 2.2% were active in any assay of this set; here they are far more common.
APP 5UTR inh: APP translation inhibition | inhibition, % at 2 µM | SH-SY5Y APP 5'UTR-luciferase reporter, luminescence | hit rate 0.82% among 190,000;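 active = inhibition above a set limit, derived from the sample mean plus 3 SD, cut at about 45% in these data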
aSyn UTR inh: MLPCN primary screen, SNCA 5' untranslated region. alpha-synuclein 5'UTR reporter, inhibitor activity. inhibition, % (tested at 7.5 µM). hit rate 0.82% among 300,000. AID 1813; in the data active = inhibition above about 60%;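 also: H4 neuroglioblastoma cells stably carrying SNCA 5'UTR luciferase fusion; 0% = DMSO wells and 100% = positive control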
Ba/F3 V617F tox: lowers viability of Ba/F3 cells expressing EpoR and JAK2V617F. ATP luminescence. inhibition, % at 5.6 µM. hit rate 1.1% among 220,000. AID 1446;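 active = inhibition above the campaign mean plus 3 SD over all tested compounds, cut at about 24% in these data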;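 also: cytokine-independent growth of Ba/F3 cells driven by EpoR plus mutant JAK2; 0% = DMSO-treated cells and 100% = JAK inhibitor I control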
IEC-6 cytotox: kills IEC-6 intestinal cells in KLF5 counter-screen. IEC-6 cytotoxicity, luminescence viability. inhibition, % at 5 µM. AID 1825. hit rate 0.78% among 290,000; in the data active = inhibition above about 22%;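 also: 0% = plate median of test compound wells and 100% = cytotoxic reference compound wells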
BaF3 tox: counter-screen for JAK2V617F inhibitors: parental Ba/F3 viability inhibitors; CellTiter-Glo ATP luminescence; inhibition, % at 5.6 µM; hit rate 1.1% among 220,000;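 active = inhibition above a per-campaign cutoff, the mean inhibition of all tested compounds plus 3 SD, cut at about 27% in these data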;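 also: 0% = DMSO wells and 100% = JAK Inhibitor I control wells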
KLF5 inhibitor: inhibitors of KLF5 expression; DLD-1 KLF5 promoter-luciferase reporter, luminescence; inhibition, % at 5 µM; hit rate 0.23% among 290,000;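 active = inhibition above a per-plate limit of that plate's mean compound inhibition plus 3 SD, cut at about 60% in these data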;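 also: 0% = DMSO wells and 100% = LY294002 at 200 µM; higher means less KLF5 promoter-driven luciferase light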
Numbers without * were called inactive; . = not tested or not shown.

SMILES	APP 5UTR inh	aSyn UTR inh	Ba/F3 V617F tox	IEC-6 cytotox	BaF3 tox	KLF5 inhibitor
CCCCCc1ccc(-c2ccc(/C=C/C(=O)O)cc2)nc1	20.9	79.2*	4.8	8.8	7.1	11.9
CS(=O)(=O)N1CCN(C(=O)Cc2ccc(Br)cc2)CC1	.	-8.4	.	-7.3	.	-30.2
Cc1ccc2nsnc2c1S(=O)(=O)N1CCOCC1	14.1	11.9	3.5	2.6	4.3	-38.5
O=C(O)C(Oc1ccc2cc(-c3ccc(Cl)cc3)c(=O)oc2c1)c1ccccc1 (stereo not drawn)	.	3.7	.	4.3	.	-21.5
COc1ccc(N=C2S/C(=C\c3ccc(C)o3)C(=O)N2CC(C)C)cc1	88.7*	-11.7	2.2	1.7	2.5	-17.3
Oc1ccc(N=Nc2c(O)ccc3ccccc23)cc1	-21.9	-97.6	19.9	11.6	42.4*	-49.0
O=C1CC(c2ccccc2F)c2cc3c(cc2N1)CCC3 (stereo not drawn)	63.5*	64.6*	62.9*	15.8	77.0*	-8.1
CCOC(=O)C1CCN(C(=O)CCc2c(C)nc3cc(-c4ccccc4)nn3c2C)CC1	22.9	66.5*	-3.9	-4.0	4.1	-12.4
O=C(CSc1nc2ccccc2n1Cc1ccc(Cl)cc1)N/N=C/c1ccc(C(=O)O)cc1	53.9*	19.4	-0.4	-4.5	6.4	-18.3
COc1ccc(/C=N/NC(=O)c2nc(-c3ccccc3)n(-c3ccccc3)n2)c(O)c1	49.3*	87.1*	-4.2	2.6	2.3	-15.0
O=C(Oc1c(CN2CCOCC2)cc(Cl)c2cccnc12)c1ccccc1F	75.4*	105.8*	0.0	-1.4	3.9	-8.5
O=C(CCCN1C(=O)/C(=C/c2ccccc2Cl)SC1=S)NNC(=O)c1ccccc1	27.7	62.1*	-2.6	-10.8	2.7	-1.9
Cc1cc(NC(=O)CSc2nc3c(C)ccc(C)c3cc2C#N)no1	.	-60.1	.	10.5	.	39.0
COc1cc(CCCN2C(N)=NC[C@@H]2Cc2ccc(O)cc2)cc(OC)c1OC	.	8.4	.	.	.	.
O=C(Nc1ccccc1F)c1ccc(CNS(=O)(=O)c2cccc(C(F)(F)F)c2)cc1	1.7	-15.0	-0.6	-0.7	1.4	2.9
O=C(/C=C\c1ccco1)Nc1cc([N+](=O)[O-])ccc1F	94.2*	97.4*	73.4*	-2.7	43.4*	-39.2
O=C(CCc1nnc2ccc(NCc3ccccc3)nn12)NCC1CCN(C2CCCC2)C1 (stereo not drawn)	.	-3.5	.	-4.5	.	-15.9
CCOC(=O)C1CCCN(S(=O)(=O)c2ccc(S(=O)(=O)N(CC)CC)cc2)C1 (stereo not drawn)	23.3	-38.3	52.4*	5.5	69.3*	0.1
O=[N+]([O-])c1ccc(C[n+]2cccc3c4ccccc4ccc32)cc1	3.6	17.1	89.8*	-11.3	73.8*	-22.2
CCOC(=O)c1sc(Nc2nc(C)cc(C)n2)nc1C	.	84.1*	5.9	2.1	-0.9	23.7
O=C(c1cnn2c(C(F)F)cc(-c3ccccc3)nc12)N1CCc2ccccc21	-24.7	0.9	2.8	-1.4	4.4	-8.3
O=C1c2cccc3cc([N+](=O)[O-])cc(c23)C(=O)N1c1ccccc1O	11.9	-3.8	13.8	5.1	29.4*	-0.6
C/C(=N\NC(=S)Nc1ccc(F)cc1)C1CC1	20.4	-30.3	8.5	-1.2	91.9*	-44.0
Cc1ccc2nc(SCC(=O)NC(=O)NCc3ccco3)[nH]c2c1	-4.0	-3.2	-0.4	9.7	4.9	21.8
CC1=NN(C(N)=S)C(=O)C1N=Nc1ccc(O)cc1 (stereo not drawn)	9.4	-46.9	37.1*	6.7	58.4*	-38.2
SMILES	APP 5UTR inh	aSyn UTR inh	Ba/F3 V617F tox	IEC-6 cytotox	BaF3 tox	KLF5 inhibitor
CC1(C)CC(N2CCCC2)=CC(=[N+]2CCCCCC2)C1	2.3	-2.0	99.2*	29.5*	71.5*	1.2
COc1ccc(CC(=O)NNC(=O)CCc2ccccc2)cc1OC	1.9	12.6	-2.9	2.1	-0.1	-14.3
COc1ccc(S(=O)(=O)N2CCC(C(=O)NC3CCCCC3)CC2)cc1C	.	24.7	.	-1.3	.	-20.1
Cc1ccc(C(C)C)c(OCC(=O)OCC(=O)NC2CCS(=O)(=O)C2)c1 (stereo not drawn)	.	8.3	.	.	.	.
CN(c1ccccc1)S(=O)(=O)c1ccc(NC(=O)c2ccccc2)cc1	-9.5	-31.6	-4.9	1.5	1.3	7.6
COc1ccc(C(=O)NC2CC3CCCC(C2)N3CC(C)C)cc1 (stereo not drawn)	.	-0.9	.	-1.3	.	-47.0
Cc1cc(C)nc(NS(=O)(=O)c2ccc(NC(=O)c3snnc3C)cc2)n1	.	15.8	.	5.6	.	-4.4
CC(C)[C@@H]1CC[C@@H](C)C[C@H]1OC(=O)C[n+]1cc(-c2ccc(Cl)cc2)n2c1CCCCC2	.	-1.9	98.0*	-2.8	85.2*	4.4
CCOC(=O)N1CCN(C(=O)CN(c2ccc(Oc3ccccc3)cc2)S(C)(=O)=O)CC1	21.5	5.1	-2.1	-4.8	34.1*	-9.4
O=C(COC(=O)c1cc([N+](=O)[O-])ccc1N1CCOCC1)Nc1ncc(Cl)cc1Cl	.	13.5	.	-0.7	.	2.3
O=C1c2ccccc2S(=O)(=O)c2cc(N3CCN(c4ccccc4)CC3)ccc21	.	-18.6	.	.	.	.
COc1ccc(NC(=O)C2CCCN(S(=O)(=O)c3ccccc3)C2)c(OC)c1 (stereo not drawn)	.	-4.3	.	-3.3	.	-17.9
Cc1ccc(N2C(N)=NC(N)=NC2(C)C)c(C)c1	-3.4	5.7	87.2*	-2.3	99.5*	-0.8
Cc1cc(C(=O)NN=C2CCCC2)c2ccccc2n1	.	-5.1	.	.	.	.
CC1Sc2n(c3ccccc3[n+]2C)N=C1c1ccccc1 (stereo not drawn)	19.0	-63.3	98.9*	20.9	74.5*	5.3
COc1ccc(OC)c(-c2csc(NC(=O)c3ccc(OCC4CCCO4)cc3)n2)c1 (stereo not drawn)	-44.3	-6.2	3.4	-4.5	29.7*	-5.2
Cc1nc2sccn2c(=O)c1S(=O)(=O)NCC(C)c1ccccc1 (stereo not drawn)	.	10.1	.	4.1	.	1.7
COc1ccc(CCNC(=O)C2CCCN2C(=O)Nc2ccc(Cl)cc2)cc1OC (stereo not drawn)	.	3.6	.	-0.6	.	-5.2
CC12CC3CC(C)(C1)CC(NCc1ccncc1)(C3)C2	-9.8	.	5.8	2.9	15.8	7.3
CCc1ccc(Nc2cnn(C34CC5CC(CC(CC(=O)O)(C5)C3)C4)c(=O)c2Cl)cc1	57.3*	-5.6	-0.6	-7.2	3.1	-13.4
COc1cccc(CN2CCNC(=O)C2CC(=O)NCCc2nc(C)c(C)s2)c1OC (stereo not drawn)	5.3	4.6	-4.9	0.2	0.8	5.1
CSc1ccc(CCNC(=O)Cn2ncc3c([nH]c4ccccc43)c2=O)cc1	.	15.3	.	1.4	.	-0.8
COc1ccc(-c2cc3nc(C)cc(-c4ccc(OC)cc4)n3n2)cc1	.	-1.9	.	1.8	.	-2.7
CC(C)(C)C1CCC(OC(=O)C[N+]2(C)CCCC2)CC1 (stereo not drawn)	-11.5	6.4	31.9*	-1.5	35.5*	-15.4
Cc1ccc(S(=O)(=O)ON2C(=O)c3ccccc3C2=O)c(C)c1	55.9*	.	-0.4	-0.4	2.1	-12.6
COc1ccc(S(=O)(=O)N2CCCc3ccccc32)cc1OC	.	10.3	-0.8	4.2	0.6	-29.3
CC1CCN(S(=O)(=O)c2cccc(C(=O)Nc3nncs3)c2)CC1	.	12.2	.	-1.1	.	-8.9
Cc1ccc(C23CC4CC(CC(C(=O)N5CCN(C)CC5)(C4)C2)C3)cc1	.	-0.6	-0.3	-6.7	-2.1	-24.2

Screens as filed in PubChem.
